Test [1] addresses Bile acid receptor (Homo sapiens) (UniProt Q96RI1). As to the kind of experiment: ATG_IR1_CIS: Attagene CIS-FACTORIAL HepG2 Assay for human Nuclear Receptor Subfamily 1 Group H Member 4 (NR1H4), IR1 submotif (AID 2282946). The note with it: IR1 reporter transcription, actives raise or lower the signal. An outline of the steps: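 Transient MRTU transfection, HepG2; 24 h dosing; RNA → RT-PCR → 6-FAM primer extension → HpaI digest → capillary electrophoresis fluorescence. Gain/loss of signal fitted relative to DMSO.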

Test [2] can be described thus: ATG_GRE_CIS: Attagene CIS-FACTORIAL HepG2 Assay for human Glucocorticoid Response Elements (GRE) (AID 2282947). The note with it: HepG2 GRE cis-reporter, Attagene multiplex mRNA; actives raise or lower the signal. An outline of the steps:
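Following 24 h chemical exposure of transiently transfected HepG2 cells, total RNA was reverse-transcribed and reporter cDNA amplified, fluorescently labelled and sized by capillary electrophoresis. Signal gain or loss was fitted relative to DMSO vehicle.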

Test [3] in a line: ATG_ISRE_CIS: Attagene CIS-FACTORIAL HepG2 Assay for human Interferon Regulatory Factor 1 (IRF1) binding to an Interferon-Stimulated Response Element (ISRE) (AID 2282948). The note with it: HepG2 ISRE cis-reporter (Attagene), mRNA transcription readout; actives raise or lower the signal. In short, it runs like this: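 Quantitation relies on labelled RT-PCR fragments separated by capillary electrophoresis. Human HepG2 cells bearing cis-promoter reporter constructs were treated 24 h; DMSO served as baseline for bidirectional fitting.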

Test [4] is described as follows: ATG_M_32_CIS: Attagene CIS-FACTORIAL HepG2 Assay for M32 Transcription Factor (Internal Marker) (AID 2282949).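 Note: background control marker of the multiplexed CIS panel rather than a real target.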 The note with it: HepG2 Attagene cis-factorial M32 reporter, mRNA; actives raise or lower the signal. An outline of the steps:
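Fluorescent capillary electrophoresis peaks of HpaI-digested, FAM-labelled RT-PCR reporter products give the signal. Source: transiently transfected human liver HepG2 cells, 24 h after chemical dosing; bidirectional fitting against DMSO.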

Test [5] in a line: ATG_M_06_CIS: Attagene CIS-FACTORIAL HepG2 Assay for M06 Transcription Factor (Internal Marker) (AID 2282950). The note with it: HepG2 Attagene CIS-FACTORIAL M06 internal marker reporter; actives raise or lower the signal. In short, it runs like this: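 Fluorescence-labelled RT-PCR products from cis-promoter reporter units, cut with HpaI and resolved by capillary electrophoresis, give the signal. Cells are human HepG2, dosed for 24 h. Serves as background control, fitted relative to DMSO.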

Test [6] addresses Hypoxia-inducible factor 1-alpha (Homo sapiens) (UniProt Q16665). As to the kind of experiment: ATG_HIF1a_CIS: Attagene CIS-FACTORIAL HepG2 Assay for human Hypoxia Inducible Factor 1 (HIF1A) (AID 2282951). The conditions noted are these: HepG2 Attagene cis-factorial HIF1a reporter transcription; actives raise or lower the signal. In short, it runs like this:
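Fluorescence intensity of capillary-separated, 6-FAM-labelled reporter amplicons gives mRNA induction in HepG2 cells carrying transfected cis-promoter reporter units; cells exposed 24 h, responses fitted up or down from DMSO.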

Test [7] concerns the target Hepatocyte nuclear factor 6 (Homo sapiens) (UniProt Q9UBC0). As to the kind of experiment: ATG_HNF6_CIS: Attagene CIS-FACTORIAL HepG2 Assay for human Hepatocyte Nuclear Factor 6 (HNF6) (AID 2282952). The note with it: HepG2 Attagene cis-factorial HNF6 reporter transcription; actives raise or lower the signal. An outline of the steps: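 Transiently transfected HepG2 cells expressing cis-regulated reporter transcription units were exposed to chemical for 24 h in a 24-well format. Reporter transcript abundance was determined by fluorescence capillary electrophoresis.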

In test [8] the target is Heat shock factor protein 1 (Homo sapiens) (UniProt Q00613). As to the kind of experiment: ATG_HSE_CIS: Attagene CIS-FACTORIAL HepG2 Assay for human Heat Shock Transcription Factor 1 (HSE) (AID 2282953). The conditions noted are these: HepG2 HSE cis-reporter, Attagene RNA transcription; actives raise or lower the signal. In short, it runs like this:
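After a 24 h incubation with test chemical, transfected HepG2 cells were harvested for RNA; reporter transcripts were measured by RT-PCR and capillary electrophoresis. Values reflect gain or loss of signal relative to DMSO.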

A short description of test [9]: ATG_MRE_CIS: Attagene CIS-FACTORIAL HepG2 Assay for human Metal Responsive Element (MRE) (AID 2282954). The note with it: HepG2 MRE cis-reporter transcription, Attagene multiplex; actives raise or lower the signal. An outline of the steps: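 Step one: transfect HepG2 with cis-regulated reporter units. Step two: dose 24 h. Step three: isolate RNA, RT-PCR, 6-FAM label, HpaI digest, capillary electrophoresis. Fit bidirectionally to DMSO.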

The nature of test [10]: ATG_PBREM_CIS: Attagene CIS-FACTORIAL HepG2 Assay for human Phenobarbital-responsive Enhancer Module (PBREM) (AID 2282955). The conditions noted are these: HepG2 PBREM cis-reporter, Attagene multiplexed transcription; actives raise or lower the signal. In short, it runs like this: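 Cells were transfected with cis-element reporter units and treated for 24 h, after which RNA was extracted and reporter transcripts measured by RT-PCR and capillary electrophoresis.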

Test [11] has as its target Paired box protein Pax-6 (Homo sapiens) (UniProt P26367). In words: ATG_Pax6_CIS: Attagene CIS-FACTORIAL HepG2 Assay for human Paired Box 6 (PAX6) (AID 2282956). The conditions noted are these: HepG2 CIS-FACTORIAL PAX6 reporter transcription, RNA readout; actives raise or lower the signal. In short, it runs like this: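 After twenty-four hours of chemical exposure, transfected HepG2 cells are harvested for RNA. Cis-promoter reporter transcripts are amplified, fluorescently labelled and sized by capillary electrophoresis, with gain and loss of signal scored against DMSO.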

Test [12] is described as follows: ATG_PXRE_CIS: Attagene CIS-FACTORIAL HepG2 Assay for human Pregnane X Receptor Element (PXRE) (AID 2282957). The conditions noted are these: HepG2 Attagene CIS-FACTORIAL PXRE reporter, mRNA; actives raise or lower the signal. In short, it runs like this: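 Cis-element reporter mRNA in human hepatoma HepG2 cells is measured 24 h post-dosing by RT-PCR, primer-extension labeling and capillary electrophoresis; gain or loss of signal is fitted relative to DMSO.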

Test [13] is described as follows: ATG_PPRE_CIS: Attagene CIS-FACTORIAL HepG2 Assay for human Peroxisome Proliferator-activated Response Element (PPRE) (AID 2282958). The note with it: HepG2 PPRE cis-element reporter, Attagene transcription factor profiling; actives raise or lower the signal. In short, it runs like this:
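In this cell-based multiplex, a PPRE cis element drives a reporter sequence in transiently transfected HepG2 cells. Following 24 h treatment, labeled cDNA amplicons are sized and quantified by capillary electrophoresis, with DMSO defining baseline.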

Test [14] in a line: ATG_RORE_CIS: Attagene CIS-FACTORIAL HepG2 Assay for human RAR-related Orphan Receptor Element (RORE) (AID 2282959). The note with it: HepG2 Attagene cis-factorial RORE reporter, mRNA; actives raise or lower the signal. In short, it runs like this: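 Endogenous factor activity at a cis response element is read as reporter transcript levels in HepG2 cells, 24 h post-dose. Transcripts are quantified by RT-PCR with capillary electrophoresis, and data fitted in both directions against DMSO.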

A short description of test [15]: ATG_Sox_CIS: Attagene CIS-FACTORIAL HepG2 Assay for human SRY-box transcription factor (SOX) (AID 2282960). The note with it: HepG2 Attagene cis-factorial SOX reporter, mRNA; actives raise or lower the signal. In short, it runs like this:
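Measures mRNA induction of a SOX1-associated reporter in HepG2 after 24 h dosing. Fluorescently labelled RT-PCR fragments are separated by capillary electrophoresis, and gain or loss relative to DMSO control is fitted.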

In test [16] the target is Transcription factor Sp1 (Homo sapiens) (UniProt P08047). As to the kind of experiment: ATG_Sp1_CIS: Attagene CIS-FACTORIAL HepG2 Assay for human Specificity Protein 1 (Sp1) (AID 2282961). The note with it: HepG2 Sp1 cis-reporter transcription, actives raise or lower the signal. In short, it runs like this:
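Cells: HepG2, transiently transfected with cis-regulated multiplexed reporters. Exposure: 24 h. Detection: reporter transcripts amplified, fluorescently labeled, restriction-digested and sized by capillary electrophoresis. Analysis: bidirectional fit relative to DMSO.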

Test [17] can be described thus: ATG_SREBP_CIS: Attagene CIS-FACTORIAL HepG2 Assay for human Sterol Regulatory Element Binding (SREBP) (AID 2282962). The note with it: HepG2 Attagene cis-factorial SREBP reporter, mRNA; actives raise or lower the signal. An outline of the steps:
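Twenty-four hours after chemical dosing of transfected HepG2 cultures, reporter RNA was converted to cDNA, amplified, end-labelled with 6-FAM and resolved by capillary electrophoresis. Responses were fitted relative to DMSO.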

Test [18] has as its target Signal transducer and activator of transcription 3 (Homo sapiens) (UniProt P40763). As to the kind of experiment: ATG_STAT3_CIS: Attagene CIS-FACTORIAL HepG2 Assay for human Signal Transducer and Activator of Transcription 3 (STAT3) (AID 2282963). The note with it: HepG2, Attagene cis-factorial STAT3 reporter transcription; actives raise or lower the signal. An outline of the steps: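 Transcript-level reporter assay. HepG2 transient MRTU transfection, 24 h exposure, fluorescence detection after RT-PCR and CE; DMSO baseline.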

Test [19] is described as follows: ATG_TA_CIS: Attagene CIS-FACTORIAL HepG2 Assay for human TA Basal Promoter (AID 2282964). The conditions noted are these: HepG2 Attagene CIS-factorial TA basal promoter reporter; actives raise or lower the signal. An outline of the steps: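 Multiplexed mRNA reporter assay, HepG2, 24 h. Reporter cDNA amplified, 6-FAM primer-extended, HpaI-cut, CE-sized; DMSO = negative control and baseline.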

Test [20] in a line: ATG_TCF_b_cat_CIS: Attagene CIS-FACTORIAL HepG2 Assay for human T-Cell-Factor with beta-catenin (TCF/b-cat) (AID 2282965). The conditions noted are these: HepG2 TCF/beta-catenin cis-reporter transcription, actives raise or lower the signal. In short, it runs like this:
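HepG2 cells transiently transfected with multiple cis-promoter-regulated reporter transcription units, so endogenous transcription factor activity is measured. Reporter mRNA read 24 hours after dosing by RT-PCR, fluorescent labelling and capillary electrophoresis; bidirectional fitting against DMSO.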

Here are results for 7 compounds from PubChem BioAssay (EPA / NIEHS).

Broadly, the AC50 is the concentration at which the activity in the assay is half-maximal.

Activity calls are given as the source filed them. Rule for the calls: active = hit-call score of the fitted dose curve at least 0.9, where 1 is the maximum; inactive = score below 0.9.

Sequence of Hypoxia-inducible factor 1-alpha (Homo sapiens) (Q16665 whole entry, looked up): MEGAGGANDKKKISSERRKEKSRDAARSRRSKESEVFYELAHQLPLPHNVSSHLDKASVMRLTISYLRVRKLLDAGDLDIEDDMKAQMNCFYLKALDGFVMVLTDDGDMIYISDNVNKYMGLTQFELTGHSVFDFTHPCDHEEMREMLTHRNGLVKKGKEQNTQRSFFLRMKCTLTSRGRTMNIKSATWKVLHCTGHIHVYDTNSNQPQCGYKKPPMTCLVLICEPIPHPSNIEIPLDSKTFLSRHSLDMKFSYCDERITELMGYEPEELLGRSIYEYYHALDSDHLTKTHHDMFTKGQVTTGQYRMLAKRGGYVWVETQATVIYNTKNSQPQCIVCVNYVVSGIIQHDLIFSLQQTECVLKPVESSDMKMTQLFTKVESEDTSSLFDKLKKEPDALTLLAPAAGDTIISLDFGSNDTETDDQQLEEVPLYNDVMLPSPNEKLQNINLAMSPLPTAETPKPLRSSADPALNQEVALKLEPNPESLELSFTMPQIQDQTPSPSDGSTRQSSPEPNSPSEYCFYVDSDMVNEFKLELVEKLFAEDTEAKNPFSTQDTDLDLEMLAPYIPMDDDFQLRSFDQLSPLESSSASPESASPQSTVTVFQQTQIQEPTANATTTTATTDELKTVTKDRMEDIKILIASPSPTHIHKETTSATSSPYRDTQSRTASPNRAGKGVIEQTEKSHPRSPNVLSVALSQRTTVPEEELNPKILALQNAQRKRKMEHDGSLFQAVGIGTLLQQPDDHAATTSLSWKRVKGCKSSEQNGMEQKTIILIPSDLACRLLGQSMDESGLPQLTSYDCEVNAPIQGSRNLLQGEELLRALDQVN
Sequence of Bile acid receptor (Homo sapiens) (Q96RI1 whole entry, looked up): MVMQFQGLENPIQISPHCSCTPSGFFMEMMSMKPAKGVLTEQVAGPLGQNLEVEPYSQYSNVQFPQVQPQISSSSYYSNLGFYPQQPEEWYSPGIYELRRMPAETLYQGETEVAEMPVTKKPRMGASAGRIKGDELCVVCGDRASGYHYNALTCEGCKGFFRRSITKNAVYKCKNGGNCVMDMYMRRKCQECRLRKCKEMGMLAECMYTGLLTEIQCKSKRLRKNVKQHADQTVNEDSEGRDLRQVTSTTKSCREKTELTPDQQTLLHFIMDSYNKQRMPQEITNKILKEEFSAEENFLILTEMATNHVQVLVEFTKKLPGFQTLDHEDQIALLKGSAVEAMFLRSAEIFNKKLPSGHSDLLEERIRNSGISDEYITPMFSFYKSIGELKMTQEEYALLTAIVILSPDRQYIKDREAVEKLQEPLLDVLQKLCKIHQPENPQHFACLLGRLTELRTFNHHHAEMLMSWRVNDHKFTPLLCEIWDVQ
Sequence of Paired box protein Pax-6 (Homo sapiens) (P26367 whole entry, looked up): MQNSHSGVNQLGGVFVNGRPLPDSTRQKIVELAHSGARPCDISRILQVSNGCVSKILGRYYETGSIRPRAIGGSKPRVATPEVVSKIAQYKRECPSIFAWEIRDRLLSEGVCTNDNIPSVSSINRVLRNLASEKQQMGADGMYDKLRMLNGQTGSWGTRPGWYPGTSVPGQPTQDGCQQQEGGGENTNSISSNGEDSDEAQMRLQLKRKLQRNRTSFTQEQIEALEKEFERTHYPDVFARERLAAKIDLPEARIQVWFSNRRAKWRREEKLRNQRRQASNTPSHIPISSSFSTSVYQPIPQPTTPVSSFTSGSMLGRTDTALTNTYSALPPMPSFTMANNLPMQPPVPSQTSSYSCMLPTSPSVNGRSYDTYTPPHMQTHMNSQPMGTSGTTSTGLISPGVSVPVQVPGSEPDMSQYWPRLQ
Sequence of Transcription factor Sp1 (Homo sapiens) (P08047 whole entry, looked up): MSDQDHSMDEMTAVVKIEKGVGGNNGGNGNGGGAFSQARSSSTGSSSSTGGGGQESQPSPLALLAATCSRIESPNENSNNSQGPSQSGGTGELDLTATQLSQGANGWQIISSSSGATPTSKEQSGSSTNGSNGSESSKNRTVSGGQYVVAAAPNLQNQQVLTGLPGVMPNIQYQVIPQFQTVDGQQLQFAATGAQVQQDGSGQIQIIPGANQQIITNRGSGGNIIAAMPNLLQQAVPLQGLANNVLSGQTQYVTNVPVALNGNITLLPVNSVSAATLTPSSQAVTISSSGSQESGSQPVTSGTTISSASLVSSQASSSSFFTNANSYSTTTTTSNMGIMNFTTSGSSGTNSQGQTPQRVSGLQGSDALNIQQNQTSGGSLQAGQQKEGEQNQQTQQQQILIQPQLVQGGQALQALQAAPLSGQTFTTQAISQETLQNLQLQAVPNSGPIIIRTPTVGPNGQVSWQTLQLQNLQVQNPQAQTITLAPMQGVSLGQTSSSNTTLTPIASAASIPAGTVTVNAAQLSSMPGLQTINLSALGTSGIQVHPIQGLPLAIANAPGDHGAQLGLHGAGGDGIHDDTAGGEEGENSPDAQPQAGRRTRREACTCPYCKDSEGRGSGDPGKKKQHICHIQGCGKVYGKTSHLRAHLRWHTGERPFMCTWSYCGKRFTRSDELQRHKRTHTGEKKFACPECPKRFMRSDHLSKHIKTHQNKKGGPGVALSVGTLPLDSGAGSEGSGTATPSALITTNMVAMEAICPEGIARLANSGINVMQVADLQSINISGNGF
Sequence of Hepatocyte nuclear factor 6 (Homo sapiens) (Q9UBC0 whole entry, looked up): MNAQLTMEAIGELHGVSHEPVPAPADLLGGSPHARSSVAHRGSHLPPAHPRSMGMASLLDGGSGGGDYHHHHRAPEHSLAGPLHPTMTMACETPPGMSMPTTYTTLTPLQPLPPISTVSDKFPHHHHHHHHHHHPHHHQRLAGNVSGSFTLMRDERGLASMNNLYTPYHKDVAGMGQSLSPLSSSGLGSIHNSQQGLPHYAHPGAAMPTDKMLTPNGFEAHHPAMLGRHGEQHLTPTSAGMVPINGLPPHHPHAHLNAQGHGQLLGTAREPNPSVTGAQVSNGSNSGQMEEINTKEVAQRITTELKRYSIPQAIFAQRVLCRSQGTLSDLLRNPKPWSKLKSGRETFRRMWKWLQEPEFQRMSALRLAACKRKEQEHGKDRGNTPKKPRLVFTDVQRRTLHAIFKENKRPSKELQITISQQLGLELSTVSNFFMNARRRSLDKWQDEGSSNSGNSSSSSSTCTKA
Sequence of Signal transducer and activator of transcription 3 (Homo sapiens) (P40763 whole entry, looked up): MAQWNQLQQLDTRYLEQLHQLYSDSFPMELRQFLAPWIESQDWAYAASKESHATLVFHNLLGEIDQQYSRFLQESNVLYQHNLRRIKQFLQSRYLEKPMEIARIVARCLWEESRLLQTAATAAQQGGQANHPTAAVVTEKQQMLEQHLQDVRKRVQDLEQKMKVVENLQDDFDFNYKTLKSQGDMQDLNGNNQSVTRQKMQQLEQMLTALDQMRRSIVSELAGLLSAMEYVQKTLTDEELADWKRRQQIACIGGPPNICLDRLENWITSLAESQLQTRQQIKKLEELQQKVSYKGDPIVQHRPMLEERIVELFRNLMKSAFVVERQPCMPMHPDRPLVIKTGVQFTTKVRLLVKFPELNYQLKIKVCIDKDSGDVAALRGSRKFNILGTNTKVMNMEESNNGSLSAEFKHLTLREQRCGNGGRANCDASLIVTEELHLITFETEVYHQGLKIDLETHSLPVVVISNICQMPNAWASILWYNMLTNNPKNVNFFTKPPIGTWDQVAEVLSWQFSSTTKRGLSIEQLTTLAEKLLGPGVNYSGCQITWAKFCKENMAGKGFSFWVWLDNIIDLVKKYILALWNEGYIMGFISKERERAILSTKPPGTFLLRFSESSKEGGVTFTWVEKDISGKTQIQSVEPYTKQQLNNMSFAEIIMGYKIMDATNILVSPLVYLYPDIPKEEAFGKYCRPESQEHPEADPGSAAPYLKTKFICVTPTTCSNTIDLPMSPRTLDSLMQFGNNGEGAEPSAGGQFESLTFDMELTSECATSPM
Sequence of Heat shock factor protein 1 (Homo sapiens) (Q00613 whole entry, looked up): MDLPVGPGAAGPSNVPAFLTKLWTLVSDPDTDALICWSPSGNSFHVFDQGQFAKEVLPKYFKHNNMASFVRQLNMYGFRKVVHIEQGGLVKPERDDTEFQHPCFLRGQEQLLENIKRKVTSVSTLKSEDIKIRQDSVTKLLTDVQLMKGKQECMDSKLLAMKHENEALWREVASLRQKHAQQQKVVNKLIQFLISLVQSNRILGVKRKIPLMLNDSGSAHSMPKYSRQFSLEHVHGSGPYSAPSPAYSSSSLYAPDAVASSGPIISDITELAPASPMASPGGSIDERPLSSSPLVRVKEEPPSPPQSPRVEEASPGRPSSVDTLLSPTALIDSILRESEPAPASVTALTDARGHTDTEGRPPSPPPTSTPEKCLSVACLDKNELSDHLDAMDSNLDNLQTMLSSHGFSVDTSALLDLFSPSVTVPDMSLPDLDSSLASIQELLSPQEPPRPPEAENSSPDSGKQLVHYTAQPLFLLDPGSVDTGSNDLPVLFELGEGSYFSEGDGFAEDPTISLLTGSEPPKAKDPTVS

Take `CCOP(=S)(S)OCC`: the result in test [1], in test [2], in test [3], in test [4], in [5] and in test [6] was inactive. The call in test [7], in [9], in [10], in test [11], in test [13] and in [14] was inactive. The compound was classed as inactive in test [15], in test [16], in test [17], in test [18], in test [19] and in [20]. In addition, the values for the AC50 in test [8] and in test [12] were 157 µM (active) and 57.5 µM (active), respectively.
Regarding `C=C(C)C(=O)OCC1CO1` (centres undefined), the compound was classed as inactive in test [1], in test [2], in test [3], in [4], in test [5] and in test [6]. Also, the call in [7], in test [8], in test [9], in test [10], in test [11] and in test [12] was inactive. Also, the call in test [13], in test [15], in [16], in test [17], in [18] and in test [19] was inactive. Besides, in [20], the outcome was inactive.
As for `CO/N=C(/C(=O)OC)c1ccccc1COc1ccccc1C`, the compound was called inactive in test [1], in [2], in [3], in [4], in test [5] and in [7]. The result in [10], in test [15], in [16], in test [18], in test [19] and in [20] was inactive. Further, the AC50 in [6] is 100 µM (active); in test [8], 150 µM (active); in [9], 100 µM (active); in [11] it was 70.1 µM (active); in test [12] it was 4.57 µM (active); in [14], 36.5 µM (active).
With `Oc1ccc(I)cc1`, the call in test [1], in test [2], in test [3], in test [4], in [5] and in test [6] was inactive. Further, the outcome in test [7], in [8], in test [9], in [10], in test [11] and in [12] was inactive. Besides, the compound was called inactive in test [13], in test [15], in test [16], in [18], in [19] and in [20].
On to `CC(O)C#N` (centres undefined), for which the result in test [1], in test [2], in test [3], in test [4], in test [5] and in [6] was inactive. Moreover, the outcome in test [7], in [8], in test [9], in test [10], in [11] and in [12] was inactive. Besides, the outcome in test [13], in [14], in test [15], in test [16], in test [17] and in test [18] was inactive. The call in test [19] and in test [20] was inactive.
As for `CC(C)(C)N(NC(=O)c1ccc(Cl)cc1)C(=O)c1ccccc1`, the compound was classed as inactive in [1], in test [2], in [3], in [4], in test [5] and in test [6]. Further, the call in test [7], in [8], in test [9], in [10], in test [11] and in test [13] was inactive. The result in [14], in [15], in test [16], in test [17], in [18] and in [19] was inactive. Also, the compound was called inactive in [20]. The concentration at half-maximal activity (AC50) in [12] was 4.36 µM (active).
Turning to `CCCCN(CC)C(=O)SCCC`, the outcome in test [1], in test [2], in test [3], in [4], in [5] and in test [6] was inactive. The compound was called inactive in test [7], in [8], in test [9], in test [10], in test [11] and in test [13]. Moreover, the result in test [15], in test [16], in test [17], in test [18], in test [19] and in test [20] was inactive. For the same compound, the AC50 in test [12] was 25.9 µM (active).
